The structures appear in SMILES notation.

Experiment [1] concerns Human papillomavirus type 1a protein E7 (residues 44-93). Briefly: HPV1a E7 fragment binders on microarrays, primary screen, biochemical, small-molecule microarray, residues 44-93, 635 nm fluorescence (AID 1108).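 Note: E7 fragment applied at 1 µg/mL in TBST for 1 h at 4 C; score combines spot fluorescence with its signal to noise ratio.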 To be noted: small-molecule microarray binding, fluorescence 635 nm; higher = more signal.
Experiment [2] can be described thus: modulators of HCV replicon luciferase signal, primary screen, HCV replication inhibitor project, Huh7 cells, luciferase reporter (AID 1109).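 Note: huh7 hepatoma cells harbouring a luciferase neomycin HCV replicon reporter; luciferase luminescence as measure of HCV replicon replication; test concentration not given here.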 To be noted: 48 h, higher = more signal.
The target in experiment [3] is Left-right determination factor 2 (Homo sapiens) (UniProt O00292). Kind of experiment: LEFTY2 binders on small-molecule microarrays, primary screen, biochemical, small-molecule microarray, 635 nm fluorescence scan (AID 1110). To be noted: LEFTY2 binding, higher = more signal.
Chain of Left-right determination factor 2 (Homo sapiens) (O00292 whole entry, looked up): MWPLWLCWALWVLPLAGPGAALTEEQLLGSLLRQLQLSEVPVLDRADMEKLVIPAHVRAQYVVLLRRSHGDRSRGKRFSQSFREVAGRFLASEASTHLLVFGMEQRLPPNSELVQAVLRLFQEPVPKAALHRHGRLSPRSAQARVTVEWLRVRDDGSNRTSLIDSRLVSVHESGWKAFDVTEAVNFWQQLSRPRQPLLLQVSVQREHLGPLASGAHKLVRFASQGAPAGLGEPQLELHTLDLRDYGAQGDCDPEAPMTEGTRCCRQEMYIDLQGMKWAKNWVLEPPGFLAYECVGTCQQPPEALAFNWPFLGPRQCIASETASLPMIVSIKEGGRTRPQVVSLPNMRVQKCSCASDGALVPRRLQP
Experiment [4] has as its target Calmodulin-1 (Homo sapiens) (UniProt P0DP23). Briefly: CALM1 binders on microarrays, EGTA buffer, profiling panel, biochemical, small-molecule microarray, Cy5-labelled CALM1 (AID 1111).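 Note: labelled calmodulin applied in Tris saline Tween buffer holding calcium plus EGTA and DTT.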 To be noted: Cy5-CALM1 binding fluorescence, higher = more signal.
For experiment [5] the target is unchanged. Kind of experiment: calcium-bound CALM1 binders on microarrays, profiling panel, artefact control for SMM control-protein annotation, biochemical, small-molecule microarray, Cy5-labelled CALM1, plus calcium (AID 1112).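 Note: score merges spot fluorescence with signal to noise from triplicate slides.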 To be noted: Cy5-CALM1 binding fluorescence, higher = more signal.
Experiment [6] in a line: small-molecule microarray binders of probe aWnt5a, primary screen, biochemical, biotinylated probe, 635/667 nm fluorescence (AID 1113).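 Note: score merges 667 nm fluorescence intensity with signal-to-noise per printed feature.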 To be noted: higher = more signal.
Experiment [7] is described as follows: small-molecule microarray binders of probe aShh, primary screen, biochemical, biotinylated probe, 635/667 nm fluorescence (AID 1114).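 Note: probe is biotin-labelled aShh protein from a stem cell growth factor screen; measures binding of labelled protein to compounds printed on the slide; score merges feature fluorescence at 667 nm with signal-to-noise.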 To be noted: higher = more signal.
Experiment [8] can be described thus: small-molecule microarray binders of probe aNog, primary screen, biochemical, biotinylated probe, 635/667 nm fluorescence (AID 1115).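 Note: probe is biotinylated aNog protein used at 0.15 µg/mL for 1 h at 4 C; z-score combines 667 nm fluorescence of each spot with its signal to noise.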 To be noted: higher = more signal.
The target in experiment [9] is Torsin-1A-interacting protein 1 (Homo sapiens) (UniProt Q5JTV8). Briefly: LAP1 binders from COS7 cell lysate, primary screen, small-molecule microarray, 635/667 nm fluorescence (AID 1116). To be noted: COS7-hLAP1 lysate binding, 635 nm fluorescence, higher = more signal.
Chain of Torsin-1A-interacting protein 1 (Homo sapiens) (Q5JTV8 whole entry, looked up): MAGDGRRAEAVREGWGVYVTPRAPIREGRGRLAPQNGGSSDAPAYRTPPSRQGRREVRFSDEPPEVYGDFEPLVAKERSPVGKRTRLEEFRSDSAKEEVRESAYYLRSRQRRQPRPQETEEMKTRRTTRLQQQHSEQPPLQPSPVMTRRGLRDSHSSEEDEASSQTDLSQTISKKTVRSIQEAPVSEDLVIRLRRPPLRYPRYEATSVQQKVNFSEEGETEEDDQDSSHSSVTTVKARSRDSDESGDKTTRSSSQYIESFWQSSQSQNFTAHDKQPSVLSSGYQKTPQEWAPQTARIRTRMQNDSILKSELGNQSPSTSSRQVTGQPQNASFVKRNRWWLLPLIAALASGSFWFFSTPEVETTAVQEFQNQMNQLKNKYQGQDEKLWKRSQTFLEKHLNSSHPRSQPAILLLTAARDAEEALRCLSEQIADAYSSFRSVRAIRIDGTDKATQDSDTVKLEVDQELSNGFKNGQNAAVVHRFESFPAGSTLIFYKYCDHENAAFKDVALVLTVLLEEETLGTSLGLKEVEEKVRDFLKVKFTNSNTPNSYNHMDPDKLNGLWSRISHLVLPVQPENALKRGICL
Experiment [10] has as its target Alpha-bungarotoxin (Bungarus multicinctus) (UniProt P60615). Kind of experiment: alpha-bungarotoxin binders on microarray, profiling panel, artefact control for SMM control protein annotation, biochemical, small-molecule microarray, Alexa647 label, 635/667 nm fluorescence (AID 1117). To be noted: alpha-BTX-A647 binding fluorescence, higher = more signal.

Chain of Alpha-bungarotoxin (Bungarus multicinctus) (P60615 whole entry, looked up): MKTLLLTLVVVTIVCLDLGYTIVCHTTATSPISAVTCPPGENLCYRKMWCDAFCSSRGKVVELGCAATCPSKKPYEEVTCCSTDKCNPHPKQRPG

Take `C[C@H]1COC(=O)[C@@H]2CCCN2C(=O)[C@@H](C)COC(=O)[C@H](Cc2ccccc2)NC1=O`: the composite z-score was 0.851 in [1]; 0.474 in experiment [3]; -0.099 in experiment [4]; -0.447 in experiment [5]; -0.124 in [6]; -0.206 in experiment [7]. Moreover, the composite z-score is -0.3 in experiment [8], 0.308 in experiment [9] and 0.158 in experiment [10]. In experiment [2], this molecule showed a z-score of -1.34.

`O=c1n(-c2ccccc2)c(=O)n2n1CC[C@@H]1C(=NOCc3ccccc3)[C@H]3O[C@H]3[C@@H](O)[C@@H]12`: the composite z-score in experiment [1] was 0.0398; in [3], 0.582; in experiment [4] it was -0.608; in experiment [5] it was -0.879; in [6], -0.164; in experiment [7], -0.0035. The composite z-score in [8] is -0.113; in [9], 0.0741; in experiment [10], 1.55. Also, in experiment [2], the z-score is -2.05.

For the molecule `COC(=O)CC=C[C@@H](C)[C@@H](C=NO[C@H](C)c1cn([C@H](CO)Cc2ccccc2)nn1)NS(=O)(=O)c1ccc(C)cc1`, the composite z-score was 0.37 in [1]; 0.483 in experiment [3]; 0.333 in experiment [4]; -0.215 in experiment [5]; -0.152 in [6]; 0.178 in [7]. The composite z-score in experiment [8] is -0.0196; in experiment [9] it was 1.42; in experiment [10] it was 1.56. Besides, in [2], the z-score is -1.35.

As for `COC(=O)[C@@H]1CC[C@H](C)[C@@H](c2ccc(C)cc2)N1C(=O)c1ccc(C=NOC[C@@H](C)[C@H](OCc2ccccc2)C(C)C)cc1`, the composite z-score in experiment [1] was 1.09; in [3], 0.583; in experiment [4] it was -0.0027; in experiment [5] it was -0.607; in [6], -0.0276; in [7], -0.0553. For the same molecule, the composite z-score in [8] was -0.302; in [9] it was 1.27; in experiment [10], 1.25. The z-score in experiment [2] is -0.989.

With `O=C1C[C@@H](O)[C@@H](O)[C@@H]2[C@@H]3C(=O)N(Cc4ccc5c(c4)OCO5)C(=O)[C@@H]3CC[C@H]12`, the composite z-score is 0.508 in experiment [1]; 0.632 in experiment [3]; -0.0373 in experiment [4]; -0.646 in experiment [5]; -0.208 in experiment [6]; 0.0121 in experiment [7]. The composite z-score was -0.0502 in experiment [8], 0.346 in experiment [9] and -0.109 in experiment [10]. In experiment [2], this molecule showed a z-score of -0.194.

For the molecule `CO[C@@H]1COC(=O)[C@@H](C)COC(=O)[C@@H](C)NC(=O)CC=C[C@@H]1C`, the composite z-score in [1] is -1.03; in experiment [3], 1.51; in experiment [4], -0.99; in experiment [5] it was -2.06; in experiment [6], -0.2; in [7], -0.13. Also, the composite z-score was 0.0629 in [8], 0.638 in experiment [9] and -0.553 in experiment [10]. In experiment [2], the z-score was -2.

`Cn1c(=O)n2n(c1=O)[C@H]1[C@H](O)[C@@H]3O[C@@H]3C(=NOCc3ccccc3)[C@H]1CC2`: the composite z-score was 0.729 in experiment [1]; -0.0238 in experiment [3]; -0.17 in experiment [4]; 0.33 in [5]; -0.232 in experiment [6]; -0.0339 in experiment [7]. Further, the results for the composite z-score in [8], in experiment [9] and in [10] were -0.0524, -0.0588 and 0.0868, respectively. In [2], this molecule had a z-score of -1.28.

For the molecule `COc1ccc(O[C@H]2C=C[C@@H](c3ccccc3)O[C@@H]2CON=C2[C@H]3CCn4c(=O)n(-c5ccccc5)c(=O)n4[C@H]3[C@H](O)[C@@H]3O[C@H]23)cc1`, the composite z-score in [1] was 0.807; in experiment [3] it was 0.505; in [4] it was 0.719; in [5] it was -0.21; in [6], -0.0192; in experiment [7], -0.0769. The figures for the composite z-score in [8], in [9] and in experiment [10] were -0.0855, 0.24 and 0.974, respectively. In experiment [2], the z-score was -4.67.

Consider `C=CC1=C[C@H](O)[C@@H]2O[C@@H]2C12OCCCO2`, for which the composite z-score was 0.304 in experiment [1]; 0.152 in experiment [3]; -0.396 in experiment [4]; -1.05 in experiment [5]; -0.105 in experiment [6]; -0.381 in experiment [7]. Further, the composite z-score in experiment [8] is -0.165; in [9], 0.169; in experiment [10], 0.43. The molecule also came in with a z-score in experiment [2] of -0.876.

As for `CCOC(=O)NN=C1C[C@@H](O)[C@@H](O)[C@@H]2[C@@H]3C(=O)N([C@@H](C)c4ccccc4)C(=O)[C@@H]3CC[C@H]12`, the composite z-score in experiment [1] was 0.171; in [3] it was 0.0792; in experiment [4] it was -0.258; in [5], -0.453; in experiment [6], -0.124; in [7], -0.117. Also, the composite z-score in experiment [8] was -0.287; in experiment [9], 2.53; in experiment [10], -0.0914. Further, the z-score in experiment [2] was -0.789.

`CC(=O)Nc1ccc([C@@H]2N[C@H](C(=O)O)CC[C@H]2C)cc1`: the composite z-score in experiment [1] is -0.0931; in experiment [3], 0.523; in experiment [4], -0.105; in experiment [5], -0.635; in experiment [6] it was -0.0203; in [7], -0.226. Moreover, the composite z-score was -0.213 in [8], 0.14 in experiment [9] and 0.273 in experiment [10]. The same molecule showed a z-score in experiment [2] of 1.1.

`C=Cc1ccc([C@H]2N[C@H](C(=O)O)CC[C@@H]2C)cc1`: the composite z-score is -1.08 in experiment [1]; 0.712 in [3]; -0.478 in experiment [4]; 0.222 in [5]; -0.105 in experiment [6]; -0.0553 in experiment [7]. The composite z-score is -0.147 in experiment [8], -0.0037 in [9] and -0.112 in experiment [10]. The molecule further showed a z-score in experiment [2] of -1.09.
